Bioassay records: PubChem BioAssay, several laboratories
Compounds with a hit are over-represented: about 2.1% of the library has one in this group of screens.
NFkB transloc pot: enhances IL-1B driven NFkB nuclear translocation; HUVEC IL-1B NFkB p65 nuclear translocation imaging; actives 0.3% (n = 94,000); activation, % at 2 µM; AID 819;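 active = activation above 40%, about the mean plus 3 SD, also judged a hit on visual image review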;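 also: percent activation is computed from the nuclear over cytoplasmic p65 intensity ratio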
HUVEC tox IL1B: HUVEC cytotoxicity counter-screen, IL-1B stimulated; cell count reduction, % at 2 µM; HUVEC cell count loss, Hoechst imaging; AID 845; actives 0.41% (n = 94,000);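 active = cell count reduction more than 3 SD above the screen-wide mean, cut at about 70% in these data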;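 also: normalized per plate to untreated control cells as the no-loss baseline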
IL1B NFkB inh: blocks IL-1B driven NFkB nuclear translocation in HUVEC cells | HUVEC IL-1B NFkB p65 nuclear translocation imaging | inhibition, % at 2 µM | actives 0.43% (n = 94,000);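 active = inhibition above about 30% together with a positive call from visual inspection of the well image, limit read from the data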;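 also: nuclear over cytoplasmic p65 intensity ratio measured by imaging; 0% = IL-1B stimulated DMSO wells and 100% = unstimulated DMSO wells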
Measles CPE: protection of cells from measles virus | Measles virus-infected cells, CPE protection, absorbance | protection (pct of control), % at 4 µM | actives 1.5% (n = 140,000) | AID 841; in the data active = protection mostly above about 24%, no sharp cut-off; inactive = mostly below about 26%
Active calls of the source: *; . = no result shown; + = active, no number.

SMILES	NFkB transloc pot	HUVEC tox IL1B	IL1B NFkB inh	Measles CPE
Cc1ccc(NC(=S)NCC2CCCO2)cc1C (stereo not given)	-11	91*	11	15
Cc1nn(-c2ccccc2)c(N2CCCCC2)c1/C=N/O	-4	18	4	54*
Cc1ccc(C(=O)N/C(=C\c2sccc2C)C(=O)NCc2ccncc2)cc1	.	.	.	6
COc1ccc2cc(Br)ccc2c1CC(=O)NC1CC(C)(C)NC(C)(C)C1	6	-4	-6	11
O=C/C(=C\Nc1ccc(Cl)cn1)c1nc2cc(Cl)ccc2o1	50*	-8	-50	14
OCc1nc2ccccc2n1CC(O)COc1ccccc1 (stereo not given)	4	-4	-4	29*
O=C(CCCn1c(=S)[nH]c2ccccc2c1=O)N1CCN(c2cccc(Cl)c2)CC1	0	-7	0	59*
c1ccc(-c2nc(N3CCCCCC3)nc(-n3ccnc3)n2)cc1	16	-29	-16	7
CC(CC1CC(C)(C)OC1=O)C(=O)Nc1ccc([N+](=O)[O-])cc1 (stereo not given)	.	.	.	26
O=S(=O)(c1ccc(-n2cnnn2)cc1)N(C1CCCCC1)C1CCCCC1	-3	-1	3	4
O=C(/C=C/c1ccccc1)NC(NC(=S)Nc1ccc(C(=O)O)cc1)C(Cl)(Cl)Cl (stereo not given)	.	.	.	45*
CCc1sc(NC(=O)COC)nc1-c1ccccc1	-27	-12	27	28*
Cc1ccc2nc(Cl)c(CN(Cc3cccs3)C(=O)C3CC3)cc2c1	-5	-8	5	37*
Cc1nc(SC2CC(=O)N(c3ccccc3)C2=O)nc2c1CCCC2 (stereo not given)	.	.	.	75*
CC(C)NC(=O)COc1ccc(/C=N/NS(=O)(=O)c2ccccc2)cc1	-5	-1	-3	8
CCOCCCNC(=S)NCCCNc1nc2cc3c(cc2cc1C#N)OCO3	10	32	-10	8
Cc1cc2ncn(C(=O)c3cc(-c4ccccc4)nc4ccccc34)c2cc1C	.	.	.	29*
COC(=O)CSC1=C(C#N)C(c2ccsc2)CC(=O)N1 (stereo not given)	-7	26	7	16
Cc1ccccc1SCC(=O)OCC(=O)Nc1sccc1C(N)=O	.	.	.	46*
CCn1c2ccccc2c2nnc(SCC(=O)Nc3c(C)n(C)n(-c4ccccc4)c3=O)nc21	-4	-17	4	3
N#C/C(=C(/O)CN1C(=O)c2ccccc2C1=O)c1nc2ccccc2[nH]1	3	80*	-3	2
CCN(CC)c1ccc(C=C2C(=O)OC3(CCCC3)OC2=O)cc1	.	.	.	40*
Cc1ccccc1NC(=O)Cn1nc(-c2ccccc2)nc1-c1ccccc1	7	-21	-7	8
CCC(=O)N1C(Cc2ccccc2)COC1(C)C (stereo not given)	.	.	.	13
CCOc1ccc(OCc2ccc(C(=O)N3N=C(C(F)F)CC3(O)C(F)F)o2)cc1 (stereo not given)	45*	-16	-45	7
SMILES	NFkB transloc pot	HUVEC tox IL1B	IL1B NFkB inh	Measles CPE
OCCNCc1cc(Br)ccc1OCc1ccccc1	.	.	.	32*
CCn1c(/C=C/N(C(C)=O)c2ccccc2)[n+](CC)c2ccc(Cl)cc21	.	.	.	20
O=C1Nc2ccccc2C1(c1ccccc1)c1ccccc1	-1	-20	1	52*
O=C(CSc1nc(-c2ccccc2)cc(=O)[nH]1)N1CCOCC1	-4	8	4	7
Cc1nc2sc(C(c3ccco3)N3CCc4ccccc4C3)c(O)n2n1 (stereo not given)	5	-4	-5	.
O=C1CN=CN=CN1c1ccc(Cl)cc1Cl	.	.	.	45*
O=C(Nc1ccc2oc(-c3ccncc3)nc2c1)c1cccs1	10	-36	-10	42*
Cc1cc(C)cc(N2C(=O)C3CC=CCC3C2=O)c1 (stereo not given)	-3	5	3	44*
CC1=C(C#N)C(c2cccnc2)C2=C(CC(C)(C)CC2=O)N1 (stereo not given)	.	.	.	3
COc1ccc(OCCC(=O)N2CCCCC2)cc1	-88	87*	88*	10
CCOC(=O)c1cccnc1SCC(=O)NCc1ccccc1	-14	16	0	16
CCN(CC)C(=O)Cn1cnc2c1c(=O)n(C)c(=O)n2C	1	12	-1	44*
O=C(CCn1c(=O)c2ccccc2n(Cc2cc(=O)n3ccccc3n2)c1=O)NCc1ccco1	.	.	.	10
C[n+]1cccc(CNC(=O)/C=N/O)c1	-10	-23	10	+
O=C(COc1ccccc1)N1CCc2ccccc21	.	.	.	3
O=C1c2ccccc2C(=O)N1CCc1csc(-c2ccc(F)cc2)n1	2	-13	-2	25
O=C(NCc1ccc(F)cc1)c1ccc(S(=O)(=O)Nc2cccc(C(F)(F)F)c2)cc1	.	.	.	6
Cc1nn(-c2ccc(F)cc2)c(Cl)c1/C=C(\CCC(=O)O)c1nc2ccccc2s1	-8	6	8	32*
